Experimental data published in PubChem BioAssay (NCATS).

The compounds below were run against Glucocorticoid receptor (Homo sapiens) (UniProt P04150) (assay: GR-GFP Redistribution (AID 450)). Conditions: U2OS GR-GFP nuclear translocation, laser cytometry, 2 h;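 active = compounds whose dose series gives a full or clear partial fitted curve of increased nuclear translocation; inconclusive = weak partial curve or effect only at the top dose; inactive = no dose-dependent translocation response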.
Potency is the fitted concentration of half-maximal effect.

Glucocorticoid receptor (Homo sapiens), sequence (P04150 whole entry, looked up): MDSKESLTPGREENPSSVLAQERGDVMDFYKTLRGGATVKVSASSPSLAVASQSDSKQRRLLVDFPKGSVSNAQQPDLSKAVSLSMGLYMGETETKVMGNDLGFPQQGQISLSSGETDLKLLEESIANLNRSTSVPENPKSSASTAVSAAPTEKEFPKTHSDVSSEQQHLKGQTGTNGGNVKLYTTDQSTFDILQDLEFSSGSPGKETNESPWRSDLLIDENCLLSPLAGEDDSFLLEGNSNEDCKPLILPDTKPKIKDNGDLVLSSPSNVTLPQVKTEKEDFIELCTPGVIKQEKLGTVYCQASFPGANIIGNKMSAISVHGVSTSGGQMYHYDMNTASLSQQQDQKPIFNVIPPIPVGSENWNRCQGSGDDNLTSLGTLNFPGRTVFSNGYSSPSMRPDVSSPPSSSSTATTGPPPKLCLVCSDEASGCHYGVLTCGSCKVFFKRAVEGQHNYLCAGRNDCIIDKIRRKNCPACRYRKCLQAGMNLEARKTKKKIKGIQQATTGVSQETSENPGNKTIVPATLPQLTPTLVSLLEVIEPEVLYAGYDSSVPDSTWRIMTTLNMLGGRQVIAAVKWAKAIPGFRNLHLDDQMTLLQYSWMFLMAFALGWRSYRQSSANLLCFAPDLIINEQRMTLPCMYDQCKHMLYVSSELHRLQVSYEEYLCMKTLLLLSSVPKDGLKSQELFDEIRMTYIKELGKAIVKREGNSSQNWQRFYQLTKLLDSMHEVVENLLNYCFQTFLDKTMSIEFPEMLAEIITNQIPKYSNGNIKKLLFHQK

Potency, inactive:
COCCn1c(=O)c(-c2ccc(OC)cc2)nc2cnc(Nc3ccccc3)nc21 > 9.22 µM
CN(C)Cc1ccccc1-c1cncnc1Nc1ccc(F)cc1 > 46 µM
N#CCCn1c(=O)cnc2cnc(Nc3ccccc3)nc21 > 9.22 µM
CCNc1ncc2nc(-c3cccs3)c(=O)n(-c3ccc(OC)cc3)c2n1 > 9.22 µM
c1cncc(-c2nc(NCCN3CCOCC3)c3ccccc3n2)c1 > 46 µM
Cc1cccc(CNc2cc(-c3ccccc3C)ncn2)c1 > 46 µM
O=c1c(CCc2ccccc2)nc2cnc(Nc3ccccc3)nc2n1Cc1cccs1 > 9.22 µM
N#CCCn1c(=O)c(-c2cccs2)nc2cnc(Oc3ccccc3)nc21 > 9.22 µM
COCCn1c(=O)c(-c2cccs2)nc2cnc(OCc3ccccc3)nc21 > 9.22 µM
